For 26 compounds, Potency, max activation and outcome results are on record in PubChem BioAssay (Tox21).

A number with no mark means an inactive call. Inconclusive results are not listed. The source made the active and inactive calls. Unless noted, the call rests on the fitted dose curve; in most records, active means well fitted curve in the direction sought with a large enough effect in the repeat runs; inconclusive means weak or mixed curves; inactive means no such curve, though single readings can be large; an effect the other way counts as inactive or inconclusive.

Test [1] is described as follows: qHTS assay for small molecule agonists of the p53 signaling pathway (AID 651631; calls by dose curve; further: nearly all actives have a fitted effect of over 15% in size). The method, boiled down:
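Readout was fluorescence from the LiveBLAzer FRET substrate, applied for 2 h at room temperature after 16 h compound exposure at 37 °C. Cells were the p53RE-bla HCT-116 line, with beta-lactamase driven by p53 response elements.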
(qHTS replaces the single test concentration by a dilution series.)

Test [2] is described as follows: qHTS assay for small molecule disruptors of the mitochondrial membrane potential (AID 720635). Further: potency means the concentration at half of the fitted maximal effect. Put shortly: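 HepG2 cells exposed to compound 1 hr at 37C, then Mito-MPS dye 30 min. Ratio read of aggregate (540/590 nm) versus monomer (490/535 nm) fluorescence.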
In test [3] the target is Glucocorticoid receptor (Homo sapiens) (UniProt P04150). Description: qHTS assay to identify small molecule antagonists of the glucocorticoid receptor (GR) signaling pathway (AID 720692; active means well fitted inhibition curve with a large enough effect in the signal ratio in the repeat runs, not every such curve was filed as active; the % refers to the signal ratio; further: potency means the concentration at half of the fitted maximal effect). Put shortly:
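Inhibition of dexamethasone-driven (5 nM final) beta-lactamase expression was measured in GRE-reporter HeLa cells over 18 h at 37C. Fluorescence was read after 2 h with the B/G FRET substrate at room temperature.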

Test [4] can be described thus: qHTS assay to identify small molecule antagonists of the estrogen receptor alpha (ER-alpha) signaling pathway using the BG1 cell line (AID 743080; calls by dose curve;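 further: BG1 cells stimulated with 17beta-estradiol alongside compound; nearly all actives have a fitted effect of over 25% in size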; further: potency means the concentration at half of the fitted maximal effect). The method, boiled down: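 Endogenous full-length ER-alpha in BG1-Luc-4E2 cells drives a stably integrated 4×ERE luciferase gene; compounds were tested against 17beta-estradiol over 21.5 h, with luminescence and multiplexed viability fluorescence recorded.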

Test [5] concerns the target Nuclear receptor subfamily 1 group I member 2 (Rattus norvegicus) (UniProt Q9R1A7). As to the kind of experiment: Rat pregnane X receptor (rPXR) activation by small molecules, qHTS assay (AID 1346983). Further: nearly all actives have a fitted effect of over 20% in size. Particulars: rPXR luciferase reporter cells, One-Glo luminescence, 24 h; max activation: hits give high values. The method, boiled down: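 Cell-based rPXR activation assay: rPXR cells, 2,000 per well, rested 5hr at 37 C, then exposed to compounds in DMSO for 24 hr at 37 C. Luciferase activity read by One-Glo luminescence after 30 min at room temperature.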

In test [6] the target is Glucocorticoid receptor (Homo sapiens) (UniProt P04150). As to the kind of experiment: qHTS assay to identify small molecule agonists of the glucocorticoid receptor (GR) signaling pathway (AID 720691; active means well fitted activation curve with a large enough effect in the signal ratio in the repeat runs, not every such curve was filed as active; the % refers to the signal ratio). The method, boiled down: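 Agonist-mode qHTS in HeLa cells stably expressing a glucocorticoid-response-element beta-lactamase reporter. Fluorescence intensity read with FRET substrate (2 h, room temperature) after 18 h compound treatment at 37 C.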
Sequence of Glucocorticoid receptor (Homo sapiens) (P04150 whole entry, looked up): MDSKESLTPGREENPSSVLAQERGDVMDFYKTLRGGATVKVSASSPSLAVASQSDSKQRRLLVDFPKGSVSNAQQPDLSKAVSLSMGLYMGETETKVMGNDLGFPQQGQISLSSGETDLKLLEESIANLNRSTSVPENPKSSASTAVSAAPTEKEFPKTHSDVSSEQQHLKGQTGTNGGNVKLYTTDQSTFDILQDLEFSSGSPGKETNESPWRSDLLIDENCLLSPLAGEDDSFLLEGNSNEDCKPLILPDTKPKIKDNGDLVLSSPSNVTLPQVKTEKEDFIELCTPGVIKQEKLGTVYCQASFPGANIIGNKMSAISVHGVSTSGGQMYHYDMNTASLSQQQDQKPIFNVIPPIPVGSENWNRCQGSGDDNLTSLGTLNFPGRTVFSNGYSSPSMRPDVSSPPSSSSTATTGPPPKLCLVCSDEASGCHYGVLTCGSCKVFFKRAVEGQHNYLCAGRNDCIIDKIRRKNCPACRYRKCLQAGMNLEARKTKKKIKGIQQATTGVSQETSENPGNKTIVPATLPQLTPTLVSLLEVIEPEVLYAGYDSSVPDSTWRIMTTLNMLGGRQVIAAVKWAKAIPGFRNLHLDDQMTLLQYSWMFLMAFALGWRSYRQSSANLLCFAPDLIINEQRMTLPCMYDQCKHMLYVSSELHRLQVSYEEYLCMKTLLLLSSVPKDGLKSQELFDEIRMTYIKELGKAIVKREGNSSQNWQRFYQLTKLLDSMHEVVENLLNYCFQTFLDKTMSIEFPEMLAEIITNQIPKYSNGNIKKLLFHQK

In test [7] the target is Estrogen receptor (Homo sapiens) (UniProt P03372). As to the kind of experiment: qHTS assay to identify small molecule antagonists of the estrogen receptor alpha (ER-alpha) signaling pathway (AID 743069; active means well fitted curve in the direction sought with a large enough effect in the signal ratio in the repeat runs, not every such curve was filed as active; the % refers to the signal ratio; further: potency means the concentration at half of the fitted maximal effect). The method, boiled down: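 In this cell-based reporter format, GripTite HEK293 cells harbouring ER-alpha-UAS-bla were grown overnight with 2% charcoal-stripped FBS, dosed with DMSO-dissolved compounds, then challenged with 17beta-estradiol. After 18 hr at 37C, beta-lactamase activity was detected by FRET fluorescence.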
Sequence of Estrogen receptor (Homo sapiens) (P03372 whole entry, looked up): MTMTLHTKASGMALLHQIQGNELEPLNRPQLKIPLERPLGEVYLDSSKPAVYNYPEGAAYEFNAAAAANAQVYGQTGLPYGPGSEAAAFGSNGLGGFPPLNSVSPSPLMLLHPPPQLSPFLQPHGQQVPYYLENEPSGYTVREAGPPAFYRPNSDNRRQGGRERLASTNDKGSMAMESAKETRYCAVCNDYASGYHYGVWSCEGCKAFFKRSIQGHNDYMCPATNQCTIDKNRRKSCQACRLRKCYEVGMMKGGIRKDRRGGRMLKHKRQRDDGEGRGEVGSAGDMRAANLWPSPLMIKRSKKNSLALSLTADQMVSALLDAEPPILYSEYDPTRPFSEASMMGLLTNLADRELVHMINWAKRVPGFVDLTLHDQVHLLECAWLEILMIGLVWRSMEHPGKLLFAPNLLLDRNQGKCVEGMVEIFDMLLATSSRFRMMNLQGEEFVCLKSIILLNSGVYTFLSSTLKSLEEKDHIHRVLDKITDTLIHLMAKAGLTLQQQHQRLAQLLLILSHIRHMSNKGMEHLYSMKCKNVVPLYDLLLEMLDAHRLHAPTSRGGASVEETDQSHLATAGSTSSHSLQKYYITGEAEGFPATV

Test [8] addresses Peroxisome proliferator-activated receptor delta (Homo sapiens) (UniProt Q03181). As to the kind of experiment: qHTS assay to identify small molecule agonists of the peroxisome proliferator-activated receptor delta (PPARd) signaling pathway (AID 743212; calls by dose curve). The method, boiled down:
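Tox21 library screened in GeneBLAzer PPARd UAS-bla HEK293H cells. After compound treatment at 37 C, a FRET-based beta-lactamase substrate was applied for 2 h and fluorescence recorded.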

Test [9] is described as follows: Caspase-3/7 induction in HepG2 cells by small molecules, qHTS assay (AID 1346978). Further: nearly all actives have a fitted effect of over 15% in size. The method, boiled down:
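Wild-type HepG2 cells, 2,000/well, settled 5 hr at 37 C and 5% CO2, then compound-treated for 17 hr; caspase-3/7 activity read by luminescent Caspase-Glo 3/7 after 30 min at room temperature.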

The target of test [10] is Acetylcholinesterase (Homo sapiens) (UniProt P22303). As to the kind of experiment: Acetylcholinesterase (AChE) small molecule antagonists: enzyme-based qHTS assay with human liver microsomes (AID 1347399; calls by dose curve; further: nearly all actives have a fitted effect of over 60% in size). Particulars: Potency: qHTS inhibition; outcome: qHTS inhibition. The method, boiled down:
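Recombinant human AChE (50 mU/mL in the enzyme mix) and human liver microsomes (0.25 mg/mL final) were preincubated with compound and NADPH (0.25 mg/mL final) for 30 min at 37 C. Acetylthiocholine/DTNB was then added; thiocholine was read colorimetrically after 10 min at room temperature.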

Test [11] deals with Androgen receptor (Homo sapiens) (UniProt P10275). Description: qHTS assay to identify small molecule antagonists of the androgen receptor (AR) signaling pathway (AID 743035; active means well fitted inhibition curve with a large enough effect in the signal ratio in the repeat runs, not every such curve was filed as active; the % refers to the signal ratio; further: potency means the concentration at half of the fitted maximal effect). The method, boiled down:
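Antagonist mode: AR-bla HEK293 cells co-treated with test compounds and agonist R1881 for 16 h at 37C, 5% CO2. Beta-lactamase activity read as FRET fluorescence after 2 h room-temperature substrate loading.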

Test [12] shares this target. As to the kind of experiment: qHTS assay to identify small molecule antagonists of the androgen receptor (AR) signaling pathway using the MDA cell line (AID 743042; further: nearly all actives have a fitted effect of over 55% in size; further: potency means the concentration at half of the fitted maximal effect). The method, boiled down: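 MDA-kb2 breast carcinoma cells carrying MMTV-luciferase (AR/GR responsive) were co-treated with compounds and the agonist R1881 for 16 h at 37C. Inhibition read as ONE-Glo luminescence; CellTiter-Fluor fluorescence measured in parallel for cytotoxicity.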

A short description of test [13]: qHTS assay for small molecule activators of the heat shock response signaling pathway (AID 743210; active means well fitted activation curve with a large enough effect in the signal ratio in the repeat runs, with a control signal flat, not every such curve was filed as active; the % refers to the signal ratio;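 further: HeLa cells with beta-lactamase reporter driven by heat shock elements; series mostly up to about 63 µM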). The method, boiled down: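 Following overnight attachment, HSE-bla HeLa cells received test compounds for 5 h at 37 C; beta-lactamase activity was then detected via FRET substrate fluorescence.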
Test [14] deals with Androgen receptor (Homo sapiens) (UniProt P10275). Description: qHTS assay to identify small molecule agonists of the androgen receptor (AR) signaling pathway using the MDA cell line (AID 743040; further: nearly all actives have a fitted effect of over 20% in size). The method, boiled down: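 Testing was done with the MDA-kb2 AR-luc line, a human breast carcinoma stably transfected with MMTV-luciferase containing AR and GR response elements. Cells were exposed 16 h at 37C before ONE-Glo luminescence detection.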
Sequence of Androgen receptor (Homo sapiens) (P10275 whole entry, looked up): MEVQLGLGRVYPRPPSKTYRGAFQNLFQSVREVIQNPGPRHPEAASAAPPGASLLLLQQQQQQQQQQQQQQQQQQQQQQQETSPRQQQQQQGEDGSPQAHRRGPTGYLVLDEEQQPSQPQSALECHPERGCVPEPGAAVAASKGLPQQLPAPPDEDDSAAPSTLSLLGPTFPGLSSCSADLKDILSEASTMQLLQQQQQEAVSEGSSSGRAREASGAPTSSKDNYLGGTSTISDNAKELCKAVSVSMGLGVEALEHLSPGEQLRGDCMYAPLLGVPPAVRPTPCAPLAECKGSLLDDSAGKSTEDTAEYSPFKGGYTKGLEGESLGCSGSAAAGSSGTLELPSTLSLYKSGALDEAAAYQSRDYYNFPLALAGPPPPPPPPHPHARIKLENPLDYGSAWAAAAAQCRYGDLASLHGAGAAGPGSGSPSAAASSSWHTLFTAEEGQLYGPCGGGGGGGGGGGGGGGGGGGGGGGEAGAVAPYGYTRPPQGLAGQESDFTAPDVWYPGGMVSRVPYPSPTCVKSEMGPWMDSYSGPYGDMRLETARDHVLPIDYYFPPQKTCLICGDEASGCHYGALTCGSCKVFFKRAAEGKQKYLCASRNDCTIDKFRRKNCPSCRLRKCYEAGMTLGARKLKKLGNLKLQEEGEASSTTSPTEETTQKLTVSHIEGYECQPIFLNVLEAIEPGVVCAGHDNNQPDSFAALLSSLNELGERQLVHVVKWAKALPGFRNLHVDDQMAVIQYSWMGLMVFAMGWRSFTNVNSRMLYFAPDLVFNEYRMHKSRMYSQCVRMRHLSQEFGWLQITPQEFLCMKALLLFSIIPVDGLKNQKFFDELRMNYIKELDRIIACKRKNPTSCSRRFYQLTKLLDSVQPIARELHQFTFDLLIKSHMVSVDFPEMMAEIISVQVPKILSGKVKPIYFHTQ
On the % scale 0 is the no-effect control and ±100 the full control effect.

Sequence of Acetylcholinesterase (Homo sapiens) (P22303 whole entry, looked up): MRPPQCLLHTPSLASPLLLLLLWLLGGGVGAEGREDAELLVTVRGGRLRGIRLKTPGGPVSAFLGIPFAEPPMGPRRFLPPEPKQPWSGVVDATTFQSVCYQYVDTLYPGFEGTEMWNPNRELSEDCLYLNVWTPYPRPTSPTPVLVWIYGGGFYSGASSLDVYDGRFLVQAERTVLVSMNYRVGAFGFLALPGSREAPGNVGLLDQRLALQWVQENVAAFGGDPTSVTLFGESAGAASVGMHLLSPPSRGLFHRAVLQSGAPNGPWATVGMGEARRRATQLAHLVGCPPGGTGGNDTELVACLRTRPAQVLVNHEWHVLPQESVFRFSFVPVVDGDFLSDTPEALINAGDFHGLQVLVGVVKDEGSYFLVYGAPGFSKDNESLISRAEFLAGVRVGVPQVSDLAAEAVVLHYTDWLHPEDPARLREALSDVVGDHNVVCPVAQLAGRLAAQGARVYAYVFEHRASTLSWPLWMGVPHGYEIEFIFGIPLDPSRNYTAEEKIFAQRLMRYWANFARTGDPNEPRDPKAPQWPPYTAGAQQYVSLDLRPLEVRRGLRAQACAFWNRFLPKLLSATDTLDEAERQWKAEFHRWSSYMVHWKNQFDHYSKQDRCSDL
Sequence of Nuclear receptor subfamily 1 group I member 2 (Rattus norvegicus) (Q9R1A7 whole entry, looked up): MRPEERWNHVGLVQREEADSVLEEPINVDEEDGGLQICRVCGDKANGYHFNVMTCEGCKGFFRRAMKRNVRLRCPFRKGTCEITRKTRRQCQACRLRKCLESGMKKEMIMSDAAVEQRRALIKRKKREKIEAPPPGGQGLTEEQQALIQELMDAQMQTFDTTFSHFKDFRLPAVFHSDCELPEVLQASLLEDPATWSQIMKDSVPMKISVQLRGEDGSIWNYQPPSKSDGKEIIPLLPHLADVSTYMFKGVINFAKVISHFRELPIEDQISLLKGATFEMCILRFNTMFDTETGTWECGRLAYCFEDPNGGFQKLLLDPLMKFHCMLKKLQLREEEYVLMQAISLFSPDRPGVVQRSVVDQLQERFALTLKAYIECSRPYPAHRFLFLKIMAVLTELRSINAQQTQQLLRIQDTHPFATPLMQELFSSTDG
Sequence of Peroxisome proliferator-activated receptor delta (Homo sapiens) (Q03181 whole entry, looked up): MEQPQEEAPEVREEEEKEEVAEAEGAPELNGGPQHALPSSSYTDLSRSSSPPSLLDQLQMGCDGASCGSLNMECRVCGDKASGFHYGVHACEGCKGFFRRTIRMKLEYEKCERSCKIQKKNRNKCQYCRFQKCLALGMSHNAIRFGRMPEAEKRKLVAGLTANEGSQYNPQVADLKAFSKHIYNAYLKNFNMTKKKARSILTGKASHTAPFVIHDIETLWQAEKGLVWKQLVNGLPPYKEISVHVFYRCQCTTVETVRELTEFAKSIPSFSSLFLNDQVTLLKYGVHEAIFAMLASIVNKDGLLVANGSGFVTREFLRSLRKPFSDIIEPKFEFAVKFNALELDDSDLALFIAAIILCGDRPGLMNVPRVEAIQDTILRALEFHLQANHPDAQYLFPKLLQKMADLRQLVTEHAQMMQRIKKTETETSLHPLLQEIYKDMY

For `CC(C)[C@@]1(NC(=O)[C@@H]2C[C@@H]3c4cccc5[nH]cc(c45)C[C@H]3N(C)C2)O[C@@]2(O)[C@@H]3CCCN3C(=O)[C@H](Cc3ccccc3)N2C1=O`, the Potency entry in test [1], in test [3] and in test [4] was “inactive” each time. For the same compound, in test [2], the Potency is 0.841 µM (active). Further, the max activation in [5] was -8.17%.
On to `CN1[C@@H]2CC[C@H]1CC(OC1c3ccccc3CCc3ccccc31)C2` (some centres not stated), for which the Potency entry in test [6], in [3], in [7] and in [4] was “inactive” in each case.
With `C=CCOc1c(Br)cc(C(C)(C)c2cc(Br)c(OCC=C)c(Br)c2)cc1Br`, the Potency result in [1], in [3], in [9] and in [10] was “inactive” throughout. In addition, in test [8], the outcome was inactive.
On to `Clc1cc(Cl)c(-c2c(Cl)c(Cl)cc(Cl)c2Cl)cc1Cl`, for which the Potency entry in test [9] and in test [10] was “inactive” in each case.
Regarding `CN(C)CCCCCCN(C)C` (tested in a mixture with another compound), the Potency result in test [2], in [6] and in [3] was “inactive” throughout.
As for `C[C@@H]1[C@@H]2Cc3ccc(O)cc3[C@@]1(C)CCN2CCc1ccccc1`, the Potency entry in test [2] and in test [6] was “inactive” throughout.
On to `COc1cc(C[C@H](C)N)c(OC)cc1C`, for which the Potency entry in test [6], in test [3] and in test [7] was “inactive” throughout.
Take `Cc1nnc2n1-c1sc(Br)cc1C(c1ccccc1Cl)=NC2`: the Potency entry in test [6] and in [12] was “inactive” each time. The figures for the Potency in [3] and in test [11] were 10.7 µM (active) and 8.49 µM (active), respectively.
Consider `COc1ccc(OC)c(C[C@H](C)N)c1`, for which the Potency entry in [2] and in test [4] was “inactive” each time.
Regarding `Clc1cc(Cl)c(Cl)cc1Cl`, the Potency result in test [9] is “inactive”.
Consider `CN1[C@@H]2CC[C@H]1CC(OC(=O)C(CO)c1ccccc1)C2` (some centres not stated), for which, in test [9], the Potency result was “inactive”.
Take `C[C@]12CC[C@H]3[C@@H](CCC4=CC(=O)CC[C@@]43C)[C@@H]1CC[C@H]2O`: the Potency in test [3] is 4.25 µM (active).
Turning to `CNC(=O)Oc1ccc2c(c1)[C@]1(C)CCN(C)[C@@H]1N2C`, the Potency result in test [1] and in test [9] was “inactive” throughout.
Consider `CO[C@H]1[C@@H](O)C[C@H](O[C@H]2[C@@H](O)C[C@H](O[C@H]3[C@@H](O)C[C@H](O[C@H]4CC[C@@]5(C)[C@H](CC[C@@H]6[C@@H]5C[C@@H](O)[C@]5(C)[C@@H](C7=CC(=O)OC7)CC[C@]65O)C4)O[C@@H]3C)O[C@@H]2C)O[C@@H]1C`, for which the Potency in test [2] was 0.699 µM (active); in test [11], 0.338 µM (active); in test [12], 1.68 µM (active). In test [5], the max activation was -4.43%.
On to `O=c1c2ccccc2[se]n1-c1ccccc1`, for which the Potency in test [2] was 22.1 µM (active). In addition, the Potency result in test [6] was “inactive”.
`C[C@H]1CC[C@]2(NC1)O[C@H]1C[C@H]3[C@@H]4CC[C@H]5C[C@@H](O)CC[C@]5(C)[C@H]4CC[C@]3(C)[C@H]1[C@@H]2C`: the Potency entry in test [1] and in [7] was “inactive” in each case. Moreover, in test [5], the max activation was 11.8%.
Turning to `Brc1ccc(Oc2ccc(Br)cc2)cc1`, the Potency result in [1], in [13], in test [9] and in test [10] was “inactive” each time.
For `COc1cc2c(cc1OC)[C@@H]1CC(=O)[C@@H](CC(C)C)CN1CC2`, the Potency result in test [9] and in test [10] was “inactive” each time.
`COc1ccc(C)cc1N`: the Potency entry in [1], in test [9] and in test [10] was “inactive” throughout.
`CCCCCc1cc(O)c2c(c1)OC(C)(C)c1ccc(C)cc1-2`: the Potency in test [2] was 1.68 µM (active); in test [11] it was 16.9 µM (active); in test [4], 29.8 µM (active). In addition, the Potency entry in test [14] was “inactive”.
As to `C[C@@H]1[C@H](O)[C@@H](C)/C=C/C=C/CC/C=C/C=C/C=C/C=C/[C@H](O[C@H]2O[C@@H](C)[C@H](O)[C@@H](N)[C@H]2O)CC2O[C@](O)(C[C@@H](O)[C@H](O)CC[C@@H](O)C[C@@H](O)C[C@@H](O)CC(=O)O[C@H]1C)C[C@H](O)[C@H]2C(=O)O`, the Potency result in [11], in test [14], in test [12] and in test [7] was “inactive” in each case.
For `C[C@H]1[C@H]2Cc3ccc(O)cc3[C@]1(C)CCN2CCc1ccccc1`, the Potency entry in [6], in test [3] and in [7] was “inactive” each time.
For the compound `CC(=O)O[C@H]1C[C@H](O[C@H]2[C@@H](O)C[C@H](O[C@H]3[C@@H](O)C[C@H](O[C@H]4CC[C@@]5(C)[C@H](CC[C@@H]6[C@@H]5C[C@@H](O)[C@]5(C)[C@@H](C7=CC(=O)OC7)CC[C@]65O)C4)O[C@@H]3C)O[C@@H]2C)O[C@H](C)[C@H]1O[C@@H]1O[C@H](CO)[C@@H](O)[C@H](O)[C@H]1O`, the figures for the Potency in [2] and in [11] were 0.75 µM (active) and 0.301 µM (active), respectively. The Potency result in test [6] was “inactive”. Further, the max activation in test [5] is 4.17%.
`O.O.O.O=C([O-])C(O)C(O)C(=O)[O-].O=C([O-])C(O)C(O)C(=O)[O-].[K+].[K+].[Sb].[Sb]` (configuration not stated): the Potency in test [7] is 19 µM [inhibitor] (active).
In the case of `CCN(CC)CCO[C@H]1CC[C@@]2(C)C(=CC[C@@H]3[C@@H]2CC[C@]2(C)C(=O)CC[C@@H]32)C1`, the Potency result in test [2] and in test [7] was “inactive” throughout.
For `NCCNCCNCCNCCN`, the Potency entry in test [10] is “inactive”.
